# Compounds with a hit are over-represented: about 2.6% of the library has one in this group of screens.
# Cruzain inh noDet = cruzain (T. cruzi) inhibition without detergent; P25779; purified cruzain, Z-FR-AMC fluorescence, no detergent; Potency, µM, actives largely listed as inhibitors; 2.3% of 200,000 active; AID 1476; note: nearly all actives have a fitted effect of over 40% in size
# Target sequence (P25779 123-467 limits assumed): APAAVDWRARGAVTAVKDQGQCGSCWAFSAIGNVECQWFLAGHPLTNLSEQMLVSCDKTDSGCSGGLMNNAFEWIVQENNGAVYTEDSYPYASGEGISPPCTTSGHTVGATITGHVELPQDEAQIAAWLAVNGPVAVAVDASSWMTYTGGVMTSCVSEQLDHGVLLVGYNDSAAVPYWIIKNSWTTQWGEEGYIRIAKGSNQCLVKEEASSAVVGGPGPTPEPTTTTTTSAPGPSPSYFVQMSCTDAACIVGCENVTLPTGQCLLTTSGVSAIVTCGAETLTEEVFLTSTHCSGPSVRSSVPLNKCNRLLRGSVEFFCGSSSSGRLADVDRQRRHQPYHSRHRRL
#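 Purified cruzain at 1.5 nM, pre-incubated 15 min with compound at room temperature in 100 mM sodium acetate pH 5.5, 5 mM DTT, 0.00005% Triton X-100. Reaction started with 2 uM Z-FR-AMC; AMC fluorescence increase over 60 s gives rate.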
# Cruzain Triton = cruzain (T. cruzi) inhibition with detergent; purified cruzain, Z-FR-AMC fluorescence, 0.01% Triton; Potency, µM, actives largely listed as inhibitors; 0.43% of 200,000 active; note: nearly all actives have a fitted effect of over 40% in size
#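 Enzyme 1.5 nM, Z-FR-AMC 2 uM, NaOAc 100 mM pH 5.5, DTT 5 mM, Triton X-100 0.01%; 15 min RT compound preincubation; kinetic ex360/em450, 60 s delta.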
# A number is an active result; i = inactive; ? = inconclusive. Calls come from the whole dose curve; as a rule, active = well fitted curve in the direction sought with a large enough effect; inconclusive = small, poorly fitted or top-dose-only effect, or another doubt; inactive = no such curve, though single readings can be large; an effect the other way counts as inactive or inconclusive.
SMILES,Cruzain inh noDet,Cruzain Triton
CCCN1CCN(c2ncnc3sc(C(=O)Nc4ccc(N(CC)CC)cc4C)c(C)c23)CC1,i,i
Cc1cccc(Nc2nc(N)nc(CSc3nccc(C)n3)n2)c1,i,i
O=C(Nc1ccc2c(c1)OCO2)N1CCN(c2cccc(C(F)(F)F)c2)CC1,i,i
COc1cccc(-c2nc(N3CCN(c4ccccc4)CC3)c3ccccc3n2)c1O,10µM,i
O=C(Nc1ccc(Oc2ccccc2)cc1)c1ccc(F)c(S(=O)(=O)N2CCN(c3cccc(Cl)c3)CC2)c1,3.98µM,i
COc1ccc(-c2noc(CC(=O)Nc3cc(OC)ccc3OC)n2)cc1,3.98µM,i
CCOCCCn1c(SCC(=O)NCc2ccco2)nc2c(sc3ccccc32)c1=O,i,i
O=c1c[n+]([O-])c2ccccc2n1OCc1ccccn1,i,i
Cc1csc(NC(=O)CSc2ncnc3c2cnn3-c2ccccc2Cl)n1,i,i
CC1CCc2c(sc(NC(=O)CSc3ncnc4c3cnn4-c3ccccc3Cl)c2C#N)C1 (stereo unspecified),10µM,i
COc1cc(NS(=O)(=O)c2ccc(C)cc2C)cc(OC)c1OC,i,i
COc1cccc(/C=N/NC(=O)CSc2ccccc2C)c1O,i,i
Cc1cccc(-c2nc3c(cnn3-c3ccccc3)c(=O)n2-c2ccc(Br)cc2)c1,i,i
Cc1ccc(CNC(=O)CN2C(=O)CC(c3ccc(C)c(C)c3)=Nc3ccccc32)cc1,i,i
COc1cc(NC(=O)c2cc(-c3ccco3)on2)c(OC)cc1Cl,10µM,i
O=C(Nc1ccc2oc(-c3ccncc3)nc2c1)c1c(F)c(F)c(F)c(F)c1F,10µM,i
O=C(CNC(c1ccccc1)c1ccccc1)Nc1cc([N+](=O)[O-])ccc1Cl,25µM,i
Cc1ccc2c(nc3s/c(=C/c4cccs4)c(=O)n32)c1C,16µM,i
COC(=O)CN(C#N)c1nc(SC)nc(N(C)C)n1,12.6µM,15.8µM
CCSc1nnc2n(-c3cccc(C)c3)c(=O)c3c4c(sc3n12)CCCC4,i,i
CC(=O)c1ccc(N2CCN(C(=O)C3CCN(S(=O)(=O)c4cn(C)cn4)CC3)CC2)cc1,i,i
CCc1nc(SCC(=O)NCc2ccc(F)cc2)c2c(=O)n(C)c(=O)n(C)c2n1,i,i
CCOc1ccccc1Nc1sc(C(=O)c2ccc(Cl)cc2)c(N)c1S(=O)(=O)c1ccccc1,3.2µM,i
CCC(Oc1ccccc1)C(=O)Nc1ccc(S(=O)(=O)Nc2cnc3ccccc3n2)cc1 (stereo unspecified),?,i
O=C(NCc1ccc2c(c1)OCO2)c1ccc2c(c1)OCCO2,i,i
SMILES,Cruzain inh noDet,Cruzain Triton
CC1CCC(NC(=O)c2ccc3c(c2)N(Cc2cccc(F)c2)C(=O)c2ccccc2S3)CC1 (stereo unspecified),?,i
Cn1cc(C2=C(c3ccc(Cl)cc3Cl)C(=O)NC2=O)c2ccccc21,i,i
Nc1ccc(C(=O)OCC(=O)N2CCc3ccccc3C2)cc1[N+](=O)[O-],32µM,i
CNC(=O)C(Sc1nc(C)nc2c1oc1ccccc12)C(C)=O (stereo unspecified),i,i
Cc1[nH]n(-c2ncc(-c3ccc(Cl)cc3)s2)c(=O)c1C(c1ccc(Cl)cc1)C(C#N)C#N (stereo unspecified),3.2µM,?
COc1ccc2[nH]c3c(c2c1)CCNC3,i,i
CC1=Nc2cc(C(=O)NCc3ccco3)ccc2Sc2ccc(C)cc21,i,i
COc1cccc(-n2c(SCC(=O)Nc3cc(C)ccc3C)nc3c(oc4ccccc43)c2=O)c1,i,i
c1ccc(-c2nc(CSc3nnnn3-c3ccccc3)cs2)cc1,i,i
CCOC(=O)c1[nH]c(C)c(C(=O)Nc2cccc(Cl)c2C)c1C,i,i
COCCn1c(C)cc(C2=NNC(=Nc3ccccc3F)SC2)c1C,i,i
CCOC(=O)c1c(NC(=O)c2ccccc2)sc2c(O)c(CN(CC)CC)ccc12,16µM,i
O=C(Nc1ccc(Oc2ccccc2)cc1)c1ccc(F)c(S(=O)(=O)N2CCN(c3ccccc3F)CC2)c1,7.94µM,i
O=C1OCCN1C(=O)[C@H]1[C@H](c2ccc([N+](=O)[O-])cc2)C(c2cccc(Cl)c2)=NN1c1ccc(Br)cc1,3.55µM,i
CC(C)n1cc(/C=C2/NC(=O)N(c3cccc(Cl)c3)C2=O)c2ccccc21,16µM,i
O=C(CCN1CCN(c2ccccc2F)CC1)c1ccc(Br)cc1,?,14µM
Cc1ccc(C(=O)CN2CCC(NC(=O)C3CCCCC3)CC2)cc1,?,25µM
COc1ccc(C2CC(c3ccccc3OC(C)=O)=NN2C(=O)/C=C/c2ccccc2)cc1 (stereo unspecified),i,i
O=C(NC1CCCCCCC1)c1c(O)c2ccccc2[nH]c1=O,?,i
COc1ccccc1Cn1c(CNS(=O)(=O)c2ccccc2Cl)nc2cccnc21,i,i
Cc1ccc2nc(SCc3nnc(-c4ccccc4)o3)[nH]c2c1,i,i
COc1ccc(OC)c(-c2csc(NC(=O)C3c4ccccc4Oc4ccccc43)n2)c1,20µM,i
CC(C)c1ccc(NC(=O)c2ccc(F)c(S(=O)(=O)N3CCN(c4ccccc4F)CC3)c2)cc1,i,i
Cc1nc(N2CCN(Cc3nc4ccccc4[nH]3)CC2)c2oc3ccccc3c2n1,?,i
COc1cccc(-c2nc(CSCC(=O)NCCc3ccc(Cl)cc3)c(C)o2)c1,?,i
SMILES,Cruzain inh noDet,Cruzain Triton
COc1ccc(C(c2c(C)[nH]n(C(N)=S)c2=O)C(C#N)C#N)cc1 (stereo unspecified),i,i
COc1cccc(-c2nc(N3CCN(Cc4ccccc4)CC3)c3ccccc3n2)c1O,i,i
COC(=O)C1(C)NC(c2ccc(O)cc2)C2C(=O)N(c3ccc4c(c3)OCCO4)C(=O)C21 (stereo unspecified),i,i
N#C/C(C(=O)NCc1ccccc1)=C1/N=C(NC(=O)c2cccs2)c2ccccc21,25µM,i
Fc1c(F)c(F)c(N=Cc2ccc3ncccc3c2)c(F)c1F,i,i
O=C1CCNc2ccc(-c3ccccc3)cc21,20µM,i
O=C(NC(=S)Nn1cnc2c(cnn2-c2ccccc2)c1=O)c1ccc(Oc2ccccc2)cc1,25µM,i
COc1ccc(-c2cc(=O)oc3cc(OCC(C)=O)ccc23)cc1,i,i
O=C(COC(=O)c1ccc(CNS(=O)(=O)c2ccc(F)c(Cl)c2)cc1)NCC1CCCCC1,i,i
COc1cccc(C(=O)Nc2nc3ccc(S(=O)(=O)N4CCCC4)cc3s2)c1,i,i
CCc1c(C)sc2c1CCN(C(=O)Nc1ccc(F)c(Cl)c1)C2c1ccc(F)cc1 (stereo unspecified),10µM,i
O=C(NC1CCCCC1)N1CCC(n2cnc3ccccc32)CC1,i,i
CC(C)Oc1ccccc1/C=N/NC(=O)c1ccc(F)cc1,i,i
CCOC(=O)c1c(NC(=O)C(=O)N/N=C/c2ccccc2O)sc2c1CCCCC2,7.94µM,i
COc1ccc(-c2nn(-c3ccc(F)cc3)c3c2cnc2ccc(F)cc23)cc1OC,i,i
Cc1noc(C)c1S(=O)(=O)N1CCC(C(=O)N2CCN(C(=O)c3ccco3)CC2)CC1,i,i
COc1c(F)c(F)c(C(=O)Nc2ccc3oc(-c4ccncc4)nc3c2)c(F)c1F,?,i
C1=C(c2ccccc2)Nc2nnnn2C1c1cccs1 (stereo unspecified),i,i
CCCCCn1c(N)c(-c2nc3ccccc3o2)c2c([N+](=O)[O-])nn(CC)c(=O)c21,10µM,i
Cn1c(N2CCC(C(N)=O)CC2)nc2c1c(=O)n(Cc1cccc(Br)c1)c(=O)n2C,?,i
